Reference: PubChem BioAssay (Tox21)
Active and inactive are the calls of the source. Entries that show only a call come without a potency. Calls follow the shape of the dose curve; as a rule, active = well fitted cell-killing curve with a large enough effect in the repeat runs; inconclusive = weak or mixed curves, or effect the other way; inactive = flat fitted curve, though single readings scatter.

Test: qHTS assay to identify small molecule HDAC inhibitors - cell viability counter screen (AID 1259365); also: nearly all actives have a fitted effect of over 50% in size
Conditions: HCT-116 viability, CellTiter-Glo ATP luminescence, 2 h; series mostly up to 92.4 µM
Text: U.S. Tox21 Program National Center for Advancing Translational Sciences [NCATS] NIH Chemical Genomics Center [NCGC] U.S. Environmental Protection Agency [EPA] National Institutes of Environmental Health Sciences [NIEHS] National Toxicology Program [NTP] U.S. Food and Drug Administration [FDA] Tox21 Assay Overview: Histone deacetylases (HDACs) are a group of epigenetic enzymes that regulate gene expression by histone deacetylation. HDACs are capable of introducing epigenetic modifications and such aberrations contribute to the onset and progression of several human diseases, thus making HDACs a popular therapeutic target. For identifying endogenous class I/II HDAC inhibitors a homogenous, luminogenic HDAC I/II cell based assay was used to measure the relative activity of class I and II HDACs from cells. Wild type HCT-116 cells were used to screen Tox21 compound libraries for identifying class I/II HDAC inhibitors.
Tox21 Assay Protocol Summary: HCT-116 cells were dispensed at 1,500 per well in 5uL of culture medium into white solid bottom 1536-well plates (Greiner Bio-One, Monroe, NC) using a Multidrop Combi (Thermo Scientific, Waltham, MA) dispenser. The assay plates were incubated at 37 C and 5% CO2 for an overnight, and then 23nL of compounds dissolved in DMSO and positive control were transferred using a Pintool station (Wako, San Diego, CA). The assay plates were incubated at 37C and 5% CO2 for 2hr. After compound treatment, 4uL of CellTiter-Glo reagent (Promega Corporation, Madison, WI) was added to each well of the assay plates using Flying Reagent Dispenser (FRD, Aurora Discovery, San Diego, CA) and incubated the assay plates at room temperature for 30min. The luminescence signal was quantified using a ViewLux plate reader (Perkin Elmer, Shelton, CT).
Potency is read from the fitted curve at half-maximal effect.

| Structure (SMILES) | Potency | activity change, negative = cytotoxicity |
| --- | --- | --- |
| NCC(=O)CCC(=O)O | inactive | – |
| C=C1C(=C/C=C2\CCC[C@]3(C)[C@@H]([C@H](C)/C=C/[C@@H](O)C4CC4)CC[C@@H]23)C[C@@H](O)C[C@@H]1O | inactive | – |
| C=CC(=O)OCCOCCOCCOCCOC(=O)C=C | inactive | – |
| c1ccc(C(O[C@H]2CCCN(CCc3ccc4c(c3)OCO4)C2)c2ccccc2)cc1 | inactive | – |
| NC(=O)C(c1ccccc1)(c1ccccc1)[C@@H]1CCN(CCc2ccc3c(c2)CCO3)C1 | inactive | – |
| NS(=O)(=O)c1ccc(N2CCCCS2(=O)=O)cc1 | inactive | – |
| O=C(OCCCCCCOC(=O)c1ccccc1)c1ccccc1 | inactive | – |
| Cc1ccc(C(C)OC(=O)C2(C)CCC(C(=O)O)C2(C)C)cc1 (stereo not given) | inactive | – |
| Cc1ccc(N=Nc2c(O)c(C(=O)O)cc3ccccc23)c(S(=O)(=O)O)c1 | inactive | – |
| CCCCC(=O)OCC(=O)[C@H]1[C@H](C)C[C@H]2[C@@H]3C[C@H](F)C4=CC(=O)C=C[C@]4(C)[C@@]3(F)[C@@H](O)C[C@@]21C | inactive | – |
| CC(=O)c1cccc([N+](=O)[O-])c1 | inactive | – |
| C[C@H](CCC(=O)O)[C@H]1CC[C@H]2[C@@H]3CC[C@@H]4C[C@H](O)CC[C@]4(C)[C@H]3C[C@H](O)[C@]12C | inactive | – |
| C[C@@H](c1ncncc1F)C(O)(Cn1cncn1)c1ccc(F)cc1F (stereo not given in full) | inactive | – |
| CCC(C)(C)CC | inactive | – |
| OC(CN1CCC(Cc2ccc(F)cc2)CC1)c1ccc(Cl)cc1 (stereo not given) | inactive | – |
| Nc1cccc(S(=O)(=O)c2cccc(N)c2)c1 | inactive | – |
| Nc1cccc([N+](=O)[O-])c1 | inactive | – |
| CC(C)(COC(=O)c1ccccc1)COC(=O)c1ccccc1 | inactive | – |
| C1CCCNCCC1 | inactive | – |
| Cc1oc2c(NC(=O)c3c(Cl)cccc3Cl)cccc2c1C(C)(C)O | inactive | – |

| Structure (SMILES) | Potency | activity change, negative = cytotoxicity |
| --- | --- | --- |
| COc1cccc(N(C)C(=S)Oc2ccc3c(c2)CCCC3)n1 | inactive | – |
| CCOC(=O)COC(=O)c1cc(Oc2ccc(C(F)(F)F)cc2Cl)ccc1[N+](=O)[O-] | inactive | – |
| CC[N+]1(CC)CCC(=C(c2ccccc2)c2ccccc2)C1C (stereo not given) | inactive | – |
| CCCCCCCCCCCCCCCCOS(=O)(=O)O | inactive | – |
| O=C(CS)Nc1ccccc1 | inactive | – |
| C/C(=C(\CCOP(=O)(O)O)SC(=O)c1ccccc1)N(C=O)Cc1cnc(C)nc1N | – | 6.82% [at 8.39 µM] (inactive) |
| CCN(CC)c1ccc(C(=C2C=CC(=[N+](CC)CC)C=C2)c2cc(S(=O)(=O)O)ccc2S(=O)(=O)[O-])cc1 | 11.9 µM (active) | – |
| Cc1[nH]c(C)c(Cl)c(=O)c1Cl | – | 8.49% [at 19 µM] (inactive) |
| CCNc1cc(O)ccc1C | inactive | – |
| COc1cc2nc(N(C)CCCNC(=O)C3CCCO3)nc(N)c2cc1OC (stereo not given) | inactive | – |
| COCCCN1CCC(NC(=O)c2cc(Cl)c(N)c3c2OCC3)CC1 | inactive | – |
| Nc1ncn([C@H]2C[C@H](O)[C@@H](CO)O2)c(=O)n1 | inactive | – |
| Cc1ncc(CO)c(C=O)c1O | inactive | – |
| CCCCCCCCO[C@@H]1O[C@H](CO)[C@@H](O)[C@H](O)[C@H]1O | inactive | – |
| CCCCOC(=O)CCCCCCCC(=O)OCCCC | inactive | – |
| CCOC(=O)C(O)c1ccccc1 (stereo not given) | inactive | – |
| O=C(O)C(S)C(S)C(=O)O (stereo not given) | inactive | – |
| Cc1ccc(C(=O)Oc2ccc(C(O)CNC(C)(C)C)cc2OC(=O)c2ccc(C)cc2)cc1 (stereo not given) | inactive | – |
| CCc1cc(C2=C(C(=O)O)N(c3ccccc3C(F)(F)F)S(=O)(=O)c3ccccc32)cc2c1OCO2 | inactive | – |
| CC(=O)c1ccc2c(c1)N(CCCN(C)C)c1ccccc1S2 | inactive | – |
